# PubChem BioAssay (Tox21)
# Records with an inconclusive call do not appear. Calls of active or inactive are those of the source. Calls follow the shape of the dose curve; as a rule, active = well fitted activation curve with a large enough effect in the signal ratio in the repeat runs (not every such curve was filed as active); inconclusive = weak or mixed curves; inactive = flat fitted curve, though single readings scatter; the % refers to the signal ratio.
# Assay: p53 small molecule agonists, cell-based qHTS assay (AID 1963582)
# Conditions: HCT-116 p53RE-bla reporter, beta-lactamase FRET ratio, 16 h; series mostly up to 66 µM; activation: at the top concentration
# Source text: National Center for Advancing Translational Sciences [NCATS]
# Division of Preclinical Innovation [DPI]
# U.S. Environmental Protection Agency [EPA]
# National Institutes of Environmental Health Sciences [NIEHS]
# National Toxicology Program [NTP]
# U.S. Food and Drug Administration [FDA]
# p53, a tumor suppressor protein, is activated following cellular insult, including DNA damage and other cellular stresses. The activation of p53 regulates cell fate by inducing DNA repair, cell cycle arrest, apoptosis, or cellular senescence. The activation of p53, therefore, is a good indicator of DNA damage and other cellular stresses. […] The activation of the reporter gene under culture conditions can be detected by fluorescence intensity. This cell line was used to screen the Tox21 10K compound library in a 1536-well plate format and to identify agonists that activate the p53 signaling pathway.
# Tox21 Assay Protocol Summary:
# The p53RE-bla cells were dispensed at 4,000 cells/5 ul/well in 1536-well black wall/clear bottom plates using a Multidrop dispenser. After the assay plates were incubated at a 37 C/5% CO2 incubator for 5 hours, 23 nL of compounds dissolved in DMSO, positive controls or DMSO only was transferred to the assay plate by a pin tool. The plates were incubated at 37 C for 16 hours. After 1 uL of LiveBLAzerTM B/G FRET substrate was added using a Flying Reagent Dispenser, the plates were incubated at room temperature for 2 hours, and fluorescence intensity was measured by an Envision plate reader.
# % is scaled to controls: 0 for no effect and ±100 for the full control effect; potency is read from the fitted curve at half-maximal effect.
Structure (SMILES),activation,Potency
COc1cc2[nH]c(=O)[nH]c(=O)c2cc1OC,-5.14% [at 30.3 µM] (inactive),
O=C1c2ccccc2C(=O)C1c1nc2ccccc2c(Br)c1O,-0.911% (inactive),
CCOC(=O)C1=C(C)NC(C)=C(C(=O)OC)C1c1cccc([N+](=O)[O-])c1 (stereo not given),-0.848% [at 30.3 µM] (inactive),
Cc1cc(-n2nc3ccc(Cl)cc3n2)c(O)c(C(C)(C)C)c1,1.4% [at 30.3 µM] (inactive),
CC(=O)OCC(=O)[C@@]1(OC(C)=O)[C@@H](C)C[C@H]2[C@@H]3C[C@H](F)C4=CC(=O)C=C[C@]4(C)[C@@]3(F)[C@@H](O)C[C@@]21C,-4.75% [at 30.3 µM] (inactive),
Nc1cnn([C@@H]2O[C@H](CO)[C@@H](O)[C@H]2O)c(=O)n1,,1.45 µM (active)
OC[C@H](Cc1cccc(O)c1)[C@H](CO)Cc1cccc(O)c1,-8.24% (inactive),
CN[C@@H]1[C@H](O)[C@H](NC)[C@H]2O[C@@]3(O)C(=O)C[C@@H](C)O[C@H]3O[C@@H]2[C@H]1O,-1.06% [at 30.3 µM] (inactive),
C#CC(C)N(C)C(=O)Nc1ccc(Cl)cc1 (stereo not given),-1.78% (inactive),
COC(=O)CCCC(=O)O,-2.46% (inactive),
CN(Cc1cc(Br)cc(Br)c1N)C1CCCCC1,-4.32% [at 30.3 µM] (inactive),
Cc1c(N)cccc1[N+](=O)[O-],0.85% (inactive),
O=C1C(CCS(=O)c2ccccc2)C(=O)N(c2ccccc2)N1c1ccccc1 (stereo not given),-0.722% [at 30.3 µM] (inactive),
CC(C)Oc1ccccc1O,0.473% (inactive),
CC1=C2[C@H](/C=C(\C)C(=O)O)CC[C@@H](C)[C@H]2CC1,-14.1% (inactive),
CCOC(=O)OC(C)OC1=C(C(=O)Nc2ccccn2)N(C)S(=O)(=O)c2ccccc21 (stereo not given),-3.42% [at 30.3 µM] (inactive),
CCN(O)CC,0.218% (inactive),
CC(C)(C)NC[C@H](O)COc1cccc2c1CCCC2=O,4.46% [at 30.3 µM] (inactive),
Nc1cccc2c(=O)[nH][nH]c(=O)c12,-1.52% (inactive),
Cc1cc(NC(=O)C2=C(O)c3ccccc3S(=O)(=O)N2C)no1,-0.344% [at 30.3 µM] (inactive),

Structure (SMILES),activation,Potency
O=C(O)c1snc(Cl)c1Cl,0.396% (inactive),
CC(C(=O)O)c1ccc(CC2CCCC2=O)cc1 (stereo not given),-4.1% [at 30.3 µM] (inactive),
COc1ccccc1Oc1c(NS(=O)(=O)c2ccc(C(C)(C)C)cc2)nc(-c2ncccn2)nc1OCCO,-2.61% [at 30.3 µM] (inactive),
C[N+]1(C)CCC(=C(c2ccccc2)c2ccccc2)CC1,-0.649% [at 30.3 µM] (inactive),
NC(=O)N1c2ccccc2CC(=O)c2ccccc21,4.52% [at 30.3 µM] (inactive),
Nc1c2c(nc3c1CCC3)CCCC2,0.214% [at 30.3 µM] (inactive),
CCC(C(=O)OCCN(CC)CC)c1ccccc1 (stereo not given),-0.187% [at 30.3 µM] (inactive),
CCCCCC(C)N (stereo not given),-0.105% [at 30.3 µM] (inactive),
O=C(NC(Cc1cc(=O)[nH]c2ccccc12)C(=O)O)c1ccc(Cl)cc1 (stereo not given),0.252% [at 30.3 µM] (inactive),
CCOc1cc(OCC)c(C(C)=O)cc1OCC,-5.25% (inactive),
CC(=O)Nc1cccc(C)c1,0.406% (inactive),
CC(c1cc(C(C)(C)C)cc(C(C)(C)C)c1O)c1cc(C(C)(C)C)cc(C(C)(C)C)c1O,1.37% (inactive),
CN1C(=O)OC(C)(C)C1=O,1.53% (inactive),
CC(C(=O)O)c1ccc2c(c1)CC(=O)c1ccccc1S2 (stereo not given),-4.22% [at 30.3 µM] (inactive),
Cc1cccc(C)c1OCC(C)N (stereo not given),-3.29% [at 30.3 µM] (inactive),
CC/C(=C\C(=N/O)C(N)=O)C(C)[N+](=O)[O-] (stereo not given),8.23% (inactive),
Nc1ccc(S(=O)(=O)Nc2ccnn2-c2ccccc2)cc1,1.07% [at 13.5 µM] (inactive),
COc1cc(NS(=O)(=O)c2ccc(N)cc2)ncn1,0.328% [at 30.3 µM] (inactive),
NC(=O)C1(N2CCCCC2)CCN(CCCC(=O)c2ccc(F)cc2)CC1,-0.0564% [at 30.3 µM] (inactive),
C[C@H](CCC(=O)NCC(=O)O)[C@H]1CC[C@H]2[C@@H]3[C@H](O)C[C@@H]4C[C@H](O)CC[C@]4(C)[C@H]3C[C@H](O)[C@]12C,-1.65% (inactive),
